Hits are enriched below; roughly 2.3% of the tested compounds scored in any of these assays.
LMP1 NFkB inh: Epstein-Barr LMP1 NF-kappaB reporter inhibition. inhibition, % at 12.5 µM. LMP1-induced NF-kappaB luciferase reporter cells, luminescence. 0.69% of 350,000 active; in the data active = inhibition above about 41%; inconclusive = no clear call, values can overlap the other calls
TRPM1 prom inh: MITF TRPM1 promoter inhibition in SK-MEL-5 cells. SK-MEL-5 TRPM1 promoter luciferase, 24 h. inhibition, % at 12.5 µM. 0.83% of 330,000 active. AID 488899;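 active = mean inhibition across replicates of 60% or more, whatever share of single replicates reaches that level; inconclusive = some that reach 60%, reason not given; inactive = mean inhibition across replicates below 60%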
Gli-Sufu block: antagonists of Gli-Sufu signaling; inhibition, % at 5 µM; Sufu-KO-LIGHT fibroblasts, Gli luciferase reporter luminescence; AID 588413; 0.74% of 340,000 active;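 active = inhibition above about 55%, limit read from the data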
697 NFkB inh: inhibitors of the PMA/ionomycin-induced NF-kB reporter in 697 B cells | 697 B-cell NF-kB luciferase reporter, 16 h | inhibition, % at 4 µM | 0.33% of 330,000 active; in the data active = inhibition above about 35%
Jurkat NFkB inh: lowers PMA/ionomycin-induced NF-kB signal in Jurkat cells | PMA/ionomycin-induced NF-kB luciferase reporter, luminescence | inhibition, % at 4 µM | 0.53% of 330,000 active; in the data active = inhibition above about 50%
Shn3 3UTR inh: inhibitors of Schnurri-3 3'UTR reporter in osteoblasts; 0.52% of 360,000 active; AID 588674; inhibition, % at 12.5 µM; Clone20 osteoblast Shn3 3'UTR firefly luciferase, 24 h;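 active = mean inhibition of at least 75% with every replicate also reaching 75%; inconclusive = mean inhibition at least 75% but some replicate below; inactive = mean inhibition below 75%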
Each line names hits and unclear results; the compound was inactive in the other large screens; ! = not confirmed by another sample.

CCO[C@@H]1OC(C(=O)NCc2nc3ccccc3[nH]2)=C[C@H](c2cn(C(C)=O)c3ccccc23)[C@H]1CCCO	none
Cc1ccc(C(=O)NC2CCCC2)s1	none
CCS(=O)(=O)c1ncc(Cl)c(C(=O)Nc2ccc(C)cc2)n1	TRPM1 prom inh 70
CCCC[C@@H](CNC)NC[C@H](NCCCCC1CCCCC1)C(C)C	TRPM1 prom inh 78
Cc1ccc2c(c1)sc1nc(=O)n(-c3ccc(Cl)cc3)c(=O)n12	none
CCC(=O)N1CCc2cc(S(=O)(=O)NC(Cc3ccccc3)C(=O)NC3CCCCC3C)ccc21 (configuration not stated)	none
C=C(C)CN(CC)c1nc(N)c2c(N)nc3c(c2c1C#N)CC(=O)N3C12CC3CC(CC(C3)C1)C2	none
O=C(CN(Cc1ccccc1)S(=O)(=O)c1ccccc1)N1CCOCC1	none
Cc1ccc(/C=N/NC(=O)c2ccc(OC3CCCC3)cc2)o1	none
CC1=C(CC(=O)O)c2cc(F)ccc2C1=Cc1ccc(S(C)(=O)=O)cc1	LMP1 NFkB inh 83
Nc1c(Cl)cnn(-c2ccccc2)c1=O	none (no result: LMP1 NFkB inh, TRPM1 prom inh)
CCCC(=O)NCCCc1nc2ccccc2n1C	LMP1 NFkB inh 92
COc1ccc2sc(N3C(=O)C4CC=C(C)CC4C3=O)nc2c1 (configuration not stated)	none
Cc1cc(N2CCOCC2)n2nc(C)c(-c3ccc(Cl)cc3)c2n1	none
COc1ccccc1CCNC(=O)C1CCN(c2nnc(C)c3c(C)n(-c4ccc(C)cc4)nc23)CC1	TRPM1 prom inh 76.8
COC(=O)c1ccccc1NC(=O)c1nc(S(=O)(=O)Cc2ccccc2)ncc1Cl	TRPM1 prom inh 93, Shn3 3UTR inh 95
O=C(N/N=C(\c1ccccc1)c1ccccn1)c1cccc([N+](=O)[O-])c1	TRPM1 prom inh 83, Gli-Sufu block 91, Shn3 3UTR inh 92
Clc1ccc(-n2nnnc2-c2ccccc2)cc1	none
CCOc1ccc(Cl)cc1S(=O)(=O)n1cnc2ccccc21	none
O=C(Nc1nc2ccccc2[nH]1)c1ccccc1OC(F)F	none
CCCc1sc(N/N=C/c2ccccn2)nc1-c1ccc(F)cc1	LMP1 NFkB inh 63, TRPM1 prom inh 63, Gli-Sufu block 60
COc1ccc(C[C@@H]2OC3(C=CC(=O)C=C3)O[C@H]2Cc2ccc(OC)cc2)cc1	LMP1 NFkB inh 79, TRPM1 prom inh 100, Shn3 3UTR inh 94 (no result: 697 NFkB inh, Jurkat NFkB inh)
COc1ccc(C(=O)NC(=O)Nc2cc(C)ccn2)cc1	LMP1 NFkB inh 68, TRPM1 prom inh 70
Cc1cc(C)c(S(=O)(=O)Nc2nnc(CC(C)C)s2)c(C)c1	LMP1 NFkB inh 82
Cc1ccc(S(=O)(=O)N2CCN(Cc3cc(=O)n4ccccc4n3)CC2)cc1C	none
c1ccc(-n2ncc3c(N4CCCCC4)ncnc32)cc1	LMP1 NFkB inh 41
Cc1cccc(/C=C(\c2nc3ccccc3[nH]2)S(=O)(=O)c2ccccc2)c1	TRPM1 prom inh 86, Shn3 3UTR inh 93 (no result: 697 NFkB inh, Jurkat NFkB inh)
CS(=O)(=O)c1ncc(Cl)c(C(=O)Nc2ccc3ccccc3c2)n1	TRPM1 prom inh 104, Shn3 3UTR inh 96 (no result: 697 NFkB inh, Jurkat NFkB inh)
Cc1nc2ccc(NC(=O)c3cnc(Cl)c(Cl)c3)cc2s1	none
O=C(Cn1cnc2c(NCc3ccccc3)ncnc21)NCCN1CCOCC1	none (no result: Jurkat NFkB inh)
COc1ccc(/C=C2\SC(N)=NC2=O)cc1	none
Cc1cccc(NS(=O)(=O)c2ccc(NC(=O)CN(c3cc([N+](=O)[O-])ccc3C)S(C)(=O)=O)cc2)c1	none
COC(=O)c1cccc(COC(=O)c2ccccc2NC(=O)c2ccco2)c1	LMP1 NFkB inh 51
O=C(CN1C(=O)S/C(=C\c2ccccc2)C1=O)NNC(=O)c1ccccc1O	none
C=CCN1C(=O)C(Cc2cccc(Cl)c2)SC1=Nc1ccc(C(=O)O)cc1 (configuration not stated)	none
CN(C)S(=O)(=O)c1cccc(NC(=S)NCCc2ccccn2)c1	none
COC(=O)c1ccc(NC(=O)CSc2nc3ncccc3[nH]2)cc1	none
Cc1ccc(-n2cc(CNCCCn3cccn3)c(-c3cccc(C)c3)n2)cc1	TRPM1 prom inh 79
CC(=O)NC(C)c1cc(F)c2cccnc2c1O (configuration not stated)	none
CCOc1ccc(-c2cc(CCCC(=O)N3CCN(c4ccc(OC)cc4)CC3)no2)cc1	none
O=C(Cn1cnc2c(nnn2-c2ccccc2)c1=O)NCc1ccco1	LMP1 NFkB inh 87
COCC(=O)NCCc1nc2ccccc2[nH]1	none (no result: TRPM1 prom inh)
CCCCNc1c(N)n(CCC)c(=O)[nH]c1=O	none
CC(CCc1ccccc1)NC(=O)COC(=O)c1ccc(S(C)(=O)=O)c([N+](=O)[O-])c1 (configuration not stated)	Shn3 3UTR inh 97
Cc1cccc(CS(=O)(=O)c2ncc(Cl)c(C(=O)Nc3nnc(C(C)C)s3)n2)c1	LMP1 NFkB inh 56, TRPM1 prom inh 76, Shn3 3UTR inh 95
CCCSc1ccc([C@@H]2[C@H]3C(=O)N(C)C(=O)[C@H]3[C@]3(C(=O)OC)CCCN23)cc1OC	LMP1 NFkB inh 85
CN(C)CCCN(C(=O)c1cc2cc([N+](=O)[O-])ccc2s1)c1nc2cc3c(cc2s1)OCCO3	TRPM1 prom inh 87
Cc1cc(C)c2nc(N3CCC(C(=O)NCCCN4CCCCC4)CC3)sc2c1	TRPM1 prom inh 69
COc1cccc(NC(=O)CSc2nc3ncc(Br)cc3[nH]2)c1	none
N#CCC(=O)Nc1ccc(C(=O)OCC(=O)c2ccc3c(c2)OCCO3)cc1	none
OC1C(O)C(O)C(O)C(O)C1O (configuration not stated)	LMP1 NFkB inh 91!
C=CCn1c(=NC(=O)c2ccc(S(=O)(=O)N3CCc4ccccc4C3)cc2)sc2cc(S(N)(=O)=O)ccc21	none
Cc1nc2ccccc2n1/N=C/c1ccc([N+](=O)[O-])s1	TRPM1 prom inh 82, Shn3 3UTR inh 92
Cn1cccc1-c1cc(C(=O)N/N=C/c2cc(Br)ccc2O)[nH]n1	TRPM1 prom inh 62
Cc1ccsc1-c1nc(CSCC(=O)N2CCN(c3ccccc3)CC2)c(C)o1	LMP1 NFkB inh 81
Nc1cc(N)nc(SCC(=O)c2ccc3c(c2)NC(=O)CO3)n1	LMP1 NFkB inh 44
COc1ccc(N2C(=O)CC(Cc3ccccc3)C2=O)cc1 (configuration not stated)	none
COc1ccc(OC)c(NC(=O)COC(=O)COc2ccc(Nc3ccccc3)cc2)c1	LMP1 NFkB inh 70
Nc1c(Cl)ncnc1N/N=C/c1cccnc1	none
